Assay results published in PubChem BioAssay (EPA / NIEHS).
The source made the active and inactive calls. The calls were made as follows: active = hit-call score of the fitted dose curve at least 0.9, where 1 is the maximum; inactive = score below 0.9.

Key:
Conditions in all cases: mRNA level, 48 h; actives raise or lower the signal
[1] = read-out: CYP3A5 (gene 1577); test: LTEA_HepaRG_CYP3A5: Life Technologies and Expression Analysis (LTEA) Assay for CYP3A5 using HepaRG (AID 2283493)
Outline: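 Human HepaRG hepatic cells receive 48 h chemical treatment at eight concentrations (half-log steps from 100 uM) in 0.5% DMSO. Expression of CYP3A5 is quantified by Fluidigm qRT-PCR and normalized to three reference genes.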

[2] = read-out: Fatty Acid-Binding Protein 1 (FABP1), FABP1 (gene 2168); test: LTEA_HepaRG_FABP1: Life Technologies and Expression Analysis (LTEA) Assay for Fatty Acid-Binding Protein 1 (FABP1) using HepaRG (AID 2283494)
Outline: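 qRT-PCR readout of FABP1 transcript (normalized to three housekeeping genes) after 48 h chemical exposure of HepaRG cells; eight concentrations, half-log steps, max 100 uM, 0.5% DMSO vehicle; gain or loss fitted relative to DMSO baseline.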

[3] = read-out: Cytochrome P450 7A1 (Homo sapiens) (UniProt P22680); test: LTEA_HepaRG_CYP7A1: Life Technologies and Expression Analysis (LTEA) Assay for Cytochrome P450 7A1 (CYP7A1) using HepaRG (AID 2283496)
Outline: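 HepaRG, 48 h exposure, 8-pt half-log series from 100 uM, 0.5% DMSO vehicle, duplicates. Readout: TaqMan qRT-PCR mRNA vs three housekeeping genes; bidirectional curve fit against DMSO baseline.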

[4] = read-out: Glutathione S-Transferase (GSTA2), GSTA2 (gene 2939); test: LTEA_HepaRG_GSTA2: Life Technologies and Expression Analysis (LTEA) Assay for Glutathione S-Transferase (GSTA2) using HepaRG (AID 2283497)
Outline: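 qRT-PCR readout of GSTA2 transcript, normalized to three housekeeping genes, fitted bidirectionally against 0.5% DMSO baseline. Differentiated HepaRG cells received compound for 48 h at 8 concentrations (top 100 uM, half-log steps).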

[5] = read-out: Glutamate-cysteine ligase catalytic (GCLC), GCLC (gene 2729); test: LTEA_HepaRG_GCLC: Life Technologies and Expression Analysis (LTEA) Assay for Glutamate-cysteine ligase catalytic (GCLC) using HepaRG (AID 2283498)
Outline: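 HepaRG, 48 h exposure, 8-pt half-log series from 100 uM, 0.5% DMSO vehicle; TaqMan qRT-PCR for GCLC mRNA, housekeeping-normalized; bidirectional curve fit vs DMSO baseline.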

[6] = read-out: growth arrest and DNA damage 45 (GADD45G), GADD45G (gene 10912); test: LTEA_HepaRG_GADD45G: Life Technologies and Expression Analysis (LTEA) Assay for growth arrest and DNA damage 45 (GADD45G) using HepaRG (AID 2283499)
Outline: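 Gain or loss of GADD45G mRNA, quantified by TaqMan qRT-PCR against three housekeeping genes, is fitted in both directions relative to 0.5% DMSO. Human HepaRG cultures receive test chemical for 48 h at up to 100 uM.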

[7] = read-out: Glutamate-cysteine ligase regulatory (GCLM), GCLM (gene 2730); test: LTEA_HepaRG_GCLM: Life Technologies and Expression Analysis (LTEA) Assay for Glutamate-cysteine ligase regulatory (GCLM) using HepaRG (AID 2283500)
Outline: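 Endpoint is GCLM transcript level by qRT-PCR, normalized to three housekeeping genes, after 48 h chemical exposure of human HepaRG cells (0.5% DMSO vehicle, top 100 uM, half-log dilutions). Fitting was bidirectional relative to DMSO.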

[8] = read-out: Glutathione S-transferase M3 (GSTM3), GSTM3 (gene 2947); test: LTEA_HepaRG_GSTM3: Life Technologies and Expression Analysis (LTEA) Assay for Glutathione S-transferase M3 (GSTM3) using HepaRG (AID 2283501)
Outline: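 HepaRG, plated 48 h, then serum-free induction medium; test chemical 48 h, duplicate; 100 uM top, half-log x8, 0.5% DMSO. Read-out: GSTM3 mRNA (TaqMan qRT-PCR, Fluidigm array). Bidirectional fit vs DMSO.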

[9] = read-out: Heat shock 70 kDa protein 1 (HSPA1A), gene 3303; test: LTEA_HepaRG_HSPA1A: Life Technologies and Expression Analysis (LTEA) Assay for Heat shock 70 kDa protein 1 (HSPA1A) using HepaRG (AID 2283502)
Outline: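 Cells were plated and cultured for 48 h, then switched to serum-free induction medium. Chemicals were added at eight half-log concentrations up to 100 uM for 48 h. RNA was then isolated and HSPA1A measured by qRT-PCR with bidirectional curve fitting against DMSO.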

O=C(O)c1cccc(C[C@@H]2COc3ccc(OCc4nc5cc(F)ccc5s4)cc3[C@@H]2O)c1
outcome [1]: inactive
AC50 [2]: 79.3 µM (active)
AC50 [3]: 77.6 µM (active)
outcome [4]: inactive
outcome [5]: inactive
AC50 [6]: 79.5 µM (active)
outcome [7]: inactive
outcome [8]: inactive
AC50 [9]: 89.2 µM (active)

Cn1cc[nH]c1=S
outcome [2]: inactive
outcome [3]: inactive
outcome [4]: inactive
outcome [5]: inactive
outcome [6]: inactive
outcome [7]: inactive
outcome [8]: inactive
outcome [9]: inactive

Cn1c(=O)c2[nH]cnc2n(C)c1=O
outcome [1]: inactive
outcome [3]: inactive
outcome [4]: inactive
outcome [5]: inactive
outcome [6]: inactive
outcome [7]: inactive
outcome [8]: inactive
outcome [9]: inactive

NC(=O)N1c2ccccc2C=Cc2ccccc21
outcome [1]: inactive
outcome [2]: inactive
outcome [3]: inactive
outcome [4]: inactive
outcome [5]: inactive
outcome [6]: inactive
outcome [7]: inactive
outcome [8]: inactive
outcome [9]: inactive

c1ccc2ncccc2c1
outcome [1]: inactive
outcome [2]: inactive
outcome [3]: inactive
outcome [4]: inactive
outcome [5]: inactive
outcome [6]: inactive
outcome [7]: inactive
outcome [8]: inactive
outcome [9]: inactive

NC(=O)N(O)[C@@H]1COc2cc(OCc3ccccc3)ccc21
outcome [1]: inactive
outcome [2]: inactive
outcome [3]: inactive
outcome [4]: inactive
outcome [5]: inactive
outcome [6]: inactive
outcome [7]: inactive
outcome [8]: inactive
outcome [9]: inactive

C=CCc1cc(S(=O)(=O)c2ccc(O)c(CC=C)c2)ccc1O
AC50 [1]: 9.92 µM (active)
AC50 [2]: 86.8 µM (active)
AC50 [3]: 83.1 µM (active)
AC50 [4]: 93.1 µM (active)
AC50 [5]: 50 µM (active)
outcome [6]: inactive
outcome [7]: inactive
outcome [8]: inactive
AC50 [9]: 79 µM (active)

Cc1ccc(S(=O)(=O)NC(=O)NN2CCCCCC2)cc1
outcome [2]: inactive
outcome [4]: inactive
outcome [5]: inactive
outcome [6]: inactive
outcome [7]: inactive
outcome [8]: inactive
outcome [9]: inactive

CC(C)CC(C)O (configuration not stated)
outcome [1]: inactive
outcome [2]: inactive
outcome [3]: inactive
outcome [4]: inactive
outcome [5]: inactive
outcome [6]: inactive
outcome [7]: inactive
outcome [8]: inactive
outcome [9]: inactive
